Bioassay records deposited in PubChem BioAssay by several laboratories.
Rows were chosen to be rich in hits. Some 32% of all compounds tested hit in one or more screens of this group.
CYP2C19 inhib = blocks human cytochrome P450 2C19 | P33261 | CYP2C19 Supersomes, luciferin-H EGE luminescence, 30 min | 96,000 tested, 21% active | inhibition, % at 5 µM | AID 778;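 active = CYP2C19 inhibition above a set limit at 5 µM in the primary screen, cut at about 50% in these data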;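 also: plate controls were negative control wells for no effect and 2.5 mM tranylcypromine positive control for full effect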
Target sequence (P33261 whole entry, looked up): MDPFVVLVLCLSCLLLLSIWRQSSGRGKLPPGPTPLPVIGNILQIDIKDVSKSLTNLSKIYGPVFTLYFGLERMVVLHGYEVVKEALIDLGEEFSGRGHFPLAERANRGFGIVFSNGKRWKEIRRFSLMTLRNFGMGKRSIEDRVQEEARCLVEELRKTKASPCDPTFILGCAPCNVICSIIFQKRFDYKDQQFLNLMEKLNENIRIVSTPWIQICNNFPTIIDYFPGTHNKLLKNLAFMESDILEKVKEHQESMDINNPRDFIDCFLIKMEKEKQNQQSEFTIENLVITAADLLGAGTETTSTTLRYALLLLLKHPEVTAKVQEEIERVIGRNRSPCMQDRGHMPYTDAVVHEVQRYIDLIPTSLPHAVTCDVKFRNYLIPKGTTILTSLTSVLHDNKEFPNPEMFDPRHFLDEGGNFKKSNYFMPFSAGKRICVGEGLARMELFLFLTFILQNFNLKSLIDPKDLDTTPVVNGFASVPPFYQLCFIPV
PostGolgi ctrl = inhibits growth of the yeast control strain | AID 738 | 98,000 tested, 5% active | efflux-deficient yeast background strain, growth absorbance A615, 16 h | inhibition, % at 10 µM
CYP2C19 act = cytochrome P450 2C19 (human) activation; P33261; recombinant CYP2C19, luciferin-H EGE luminescence; hits give high values; 0 = fully inhibited enzyme, 1 = untreated enzyme; activation factor at 5 µM; 96,000 tested, under 10 active;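 active = activation factor of at least 2 at 5 µM in the primary screen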;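 also: 0 = wells with 2.5 mM tranylcypromine and 1 = vehicle-only wells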
PostGolgi yeast = growth inhibition of a yeast mutant, post-Golgi transport screen. inhibition, % at 10 µM. AID 739. post-Golgi transport phenotypic cell assay. 98,000 tested, 0.9% active;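 also: yeast cells grown in 1536-well plates; yeast grown about 18 h at 30C before absorbance read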
CYP2C9 activ = CYP2C9 (human) activation; P11712; recombinant CYP2C9, luciferin-H conversion, luminescence; hits give high values; factor 1 = untreated enzyme, 0 = blocked; activation factor at 5 µM; 96,000 tested, 1.4% active; AID 1024;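 active = activation factor of 2 or more for CYP2C9 at a 5 µM dose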;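 also: 0 = sulfaphenazole-blocked wells and 1 = vehicle-only wells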
CYP2C9 inh = blocks human cytochrome P450 2C9; P11712; CYP2C9 Supersomes, luciferin-H conversion, luminescence; AID 777; 96,000 tested, 20% active; inhibition, % at 5 µM;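 active = blocking of liver enzyme CYP2C9 beyond about 50% at 5 µM, limit read from the data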
* = called active by the depositor; . = no result given. Rule as the data show it, unless noted: active = inhibition above about 30%; inactive = the rest.

SMILES	CYP2C19 inhib	PostGolgi ctrl	CYP2C19 act	PostGolgi yeast	CYP2C9 activ	CYP2C9 inh
CCC(C)(C)NC(=O)CN(C(=O)c1snc(C(N)=O)c1N)c1ccc2c(c1)OCCO2	38	2	0.6	8	0.4	64*
CCCCOC(=O)Nc1cccc(C(C)=O)c1	34	-7	0.7	1	0.7	25
c1ccc2c(Oc3ccc4c(c3)OCO4)nncc2c1	62*	0	0.4	-4	0.9	5
CSCc1cc(N(C)C)nc(SCc2ccc(Cl)c(Cl)c2)n1	72*	19	0.3	-9	0.3	71*
O=C(NCc1ccc(F)cc1)C1CCC(=O)N1C1CCCCC1 (stereo not drawn)	18	35*	0.8	-3	0.7	27
Clc1ccc(CSc2nnc(-c3ccncc3)o2)c(Cl)c1	81*	16	0.2	0	0.3	70*
O=C(CC1CCCC1)NCCc1cn2ccccc2n1	68*	-1	0.3	-7	0.8	21
c1ccc(Cn2c(SCc3nc4ccccc4s3)nnc2-c2ccco2)cc1	88*	22	0.1	-8	0.2	83*
CCOC(=O)CSc1nnc(-c2cccnc2)n1Cc1ccccc1	8	1	0.9	-4	0.8	19
Cc1nc(-c2ccccc2)sc1-c1n[nH]c(=S)n1C	9	5	0.9	0	0.8	15
Cc1[nH]nc2c1C(CCc1ccccc1)C(C#N)=C(N)O2 (stereo not drawn)	74*	.	0.3	.	0.7	32
CCOc1ccc(NC(N)=O)cc1	8	9	0.9	-5	1	2
CCc1ccc2c(c1)[C@]1(C(=O)N2)[C@@H]2C(=O)N(Cc3ccccc3)C(=O)[C@@H]2[C@@H]2CCCN21	75*	4	0.3	3	0.3	68*
Nc1ccc(S(=O)(=O)c2cccc(N)c2)cc1	15	2	0.8	0	2.4*	-142
COc1ccc(S(=O)(=O)NCC(=O)N(CC(=O)NCC2CCCO2)c2cc(C)ccc2C)cc1 (stereo not drawn)	17	-1	0.8	11	0.9	12
CCOc1ccc2c(c1)C(C)=CC(C)(C)N2C(=O)Nc1ccccc1	61*	2	0.4	-4	0.6	40
Cc1nc(-c2ccccc2)nc2[nH]ccc(=O)c12	30	-4	0.7	7	0.7	28
O=C(Nc1sccc1C(=O)NCc1ccco1)c1cccnc1	24	13	0.8	-4	0.1	90*
CCOCCOC(=O)C1=C(C)N(C)C(=O)NC1c1cc(Cl)c(O)c(OCC)c1 (stereo not drawn)	.	2	.	4	.	.
COc1ccc(CNC(=O)COC(=O)c2cccnc2Nc2cccc(C(F)(F)F)c2)cc1	-30	-7	1.3	-2	0.5	49
Fc1ccc(CSc2nc3ncc(Br)cc3[nH]2)cc1	55*	7	0.5	22	0.8	21
COc1cc(CNCCc2ccc(S(N)(=O)=O)cc2)ccc1OCC(=O)NC1CCCCC1	13	6	0.9	-3	0.9	8
CCCN(Cc1cc2cc(OC)ccc2[nH]c1=O)C(=O)c1ccncc1	68*	6	0.3	-2	0.5	46
OC(CNc1nc2ccccc2s1)c1ccccc1 (stereo not drawn)	95*	2	0.1	2	0.3	70*
COC(=O)c1ccc(C(=O)OC)c(NS(C)(=O)=O)c1	14	16	0.9	-4	1	-1
SMILES	CYP2C19 inhib	PostGolgi ctrl	CYP2C19 act	PostGolgi yeast	CYP2C9 activ	CYP2C9 inh
CC(=O)Nc1nc(SCc2ccc(Cl)cc2Cl)n[nH]1	19	-2	0.8	15	1	0
Cc1ccccc1N1CCN(C(=O)c2ccccc2NC(=O)C2CC=CCC2C(=O)O)CC1 (stereo not drawn)	16	-3	0.8	-2	0.6	37
CCCCCC(/C=N/Nc1ccc(S(=O)(=O)N2CCOCC2)cc1[N+](=O)[O-])=C\c1ccccc1	-4	3	1	-6	0.2	82*
CCOC(=O)NC(NCCc1ccccc1)(C(F)(F)F)C(F)(F)F	63*	1	0.4	9	0.5	53*
O=C(O)c1ccccc1CSc1nc2ccccc2o1	8	10	0.9	-1	0.8	22
CCC1(C)Cc2c(sc3nnn(CC(=O)Nc4ccccc4C)c(=O)c23)CO1 (stereo not drawn)	84*	-4	0.2	5	0.5	50
COc1ccc(CC(=O)Nc2cc(C)on2)cc1OC	13	11	0.9	-1	0.9	10
O=C(Cn1cnc2ccccc2c1=O)c1ccc2ccccc2c1	29	-5	0.7	6	0.9	13
Cc1ccc(C(=O)Nc2ccc(S(=O)(=O)N3CCN(C)CC3)cc2)o1	4	4	1	-2	0.7	30
CC(=O)N=c1sc(C(C)(C)C)c(C)n1C	15	7	0.9	-9	1.7	-65
O=C1c2ccccc2C(=O)N1Cc1nc2ccccc2c(=O)n1CCCn1ccnc1	88*	4	0.1	10	0.1	92*
O=C(Nc1ccccc1)C1=C(N2CCOCC2)/C(=C/c2cccnc2)CC1	87*	8	0.1	1	0.3	67*
N=c1c2c(-c3ccccc3)c(-c3ccccc3)oc2ncn1CCCN1CCOCC1	45	7	0.5	11	0.9	7
N#CC(C#N)=C/C(C#N)=C(/N)N1CCN(c2ccc(Cl)cc2)CC1	26	31*	0.7	47*	0.9	10
CCOC(=O)c1oc2ccccc2c1N	87*	3	0.1	6	0.8	19
CCOc1ccc(N(CC(=O)NC2CCCC2)S(=O)(=O)c2c(C)[nH]c(=O)[nH]c2=O)cc1	-6	0	1.1	-5	0.7	33
O=C(OCC(F)(F)F)c1cccc(COc2ccc3ccccc3c2)c1	52*	7	0.5	-4	0.4	56*
Cc1ccc(NC(NC(=O)c2cccs2)C(Cl)(Cl)Cl)cc1C (stereo not drawn)	12	16	0.9	5	0.4	56*
CCC(CC)C(=O)c1c[nH]c(C(=O)NCCCN2CCOCC2)c1	4	-3	1	8	0.9	13
COc1ccc([C@@H]2[C@H]3C(=O)N(c4cccc(C(F)(F)F)c4)C(=O)[C@H]3ON2C)cc1	55*	-2	0.5	-5	0.6	37
CN=C(Nc1cc(Cl)ccc1Cl)SC1CC(=O)N(c2ccc(C(=O)OC)cc2)C1=O (stereo not drawn)	92*	38*	0.1	17	0	100*
COc1cccc(C2CC(C(F)(F)F)n3ncc(C(=O)NCC4CCCO4)c3N2)c1 (stereo not drawn)	33	5	0.7	3	0.4	60*
